We go through seven compounds from PubChem BioAssay.

Active and inactive are the calls of the source. Unless noted, no rule for the calls is given here.

Experiment [1] in a line: HepG2 liver cancer cell viability effects, profiling panel, resazurin fluorescence, 24 h, PK04 Diversity Set (AID 1172). The conditions noted are these: higher = more signal. (Alamar Blue is a resazurin reagent that responds to reducing activity.)
The nature of experiment [2]: basal S. cerevisiae growth modulation, no modifier, primary screen, OD600, strain BY4716, 24 h, basal condition (AID 1173). Particulars: OD600, 24 h, higher = more signal, called active from +8 up or from −8 down.
Experiment [3] can be described thus: MM1S myeloma cell viability, profiling panel, resazurin fluorescence, basal, 24 h, PK04 Diversity Set (AID 1174).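 Also: MM1S multiple myeloma cell line.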 The conditions noted are these: higher = more signal, called active from +8 up or from −8 down.
Experiment [4] has as its target Dihydroorotate dehydrogenase (quinone), mitochondrial (Plasmodium falciparum (isolate 3D7)) (UniProt Q08210). Description: PfDHODH enzyme inhibitors, primary screen, biochemical, C-terminal His tag, absorbance 600 nm (AID 1175).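 Also: recombinant parasite enzyme with a five histidine tag at its C terminus.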 Particulars: DCIP absorbance 600 nm, higher = more signal, called active from +8 up or from −8 down.
A short description of experiment [5]: P. aeruginosa biofilm formation inhibitors, primary screen, strain PAO1, LB-PBS medium, absorbance 600 nm (AID 1176). The conditions noted are these: P. aeruginosa PAO1 growth/biofilm, A600, 12 h; higher = more signal.
Experiment [6] can be described thus: S. cerevisiae RM11-1a growth modifiers, primary screen, strain RM11-1a, OD600, basal, 24 h (AID 1177).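 Also: cultures grown under basal conditions with no added stressor.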 The conditions noted are these: OD600, 24 h, higher = more signal, called active from +8 up or from −8 down.
Experiment [7] in a line: E. coli acrAB mutant growth effects, primary screen, E. coli filamentation inducers, strain DRC39, OD650, 24 h (AID 1178).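 Also: growth measured as culture turbidity by optical density at 650 nm.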 Particulars: higher = more signal, called active from +8 up or from −8 down.
Experiment [8] can be described thus: E. coli acrAB mutant growth effects, primary screen, E. coli filamentation inducers, strain DRC39, OD650, 48 h (AID 1179).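 Also: screen aims at cell division blockers that make cells filament.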 Particulars: E. coli DRC39 delta-acrAB growth, higher = more signal, called active from +8 up or from −8 down.
A short description of experiment [9]: RPMI8226 myeloma cell viability, profiling panel, resazurin fluorescence, basal, 24 h, PK04 Diversity Set (AID 1180).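 Also: RPMI8826 multiple myeloma cell line at 5000 cells per well.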 Particulars: higher = more signal.
The target of experiment [10] is E3 ubiquitin-protein ligase XIAP (Homo sapiens) (UniProt P98170). Description: XIAP binders, primary screen, biophysical, small-molecule microarray, fluorescence 635 nm (AID 1181).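 Also: score merges 667 nm emission and signal to noise over triplicate slides.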 The conditions noted are these: small-molecule microarray binding, higher = more signal.
The test system of experiment [11] is XIP peptide (Xip251-270) binding. Description: small-molecule binders of XIP peptide, primary screen, biochemical, small-molecule microarray, fluorescence 635/667 nm, 0.1 µg/mL protein (AID 1182). Particulars: fluorescent protein binding, 635 nm, higher = more signal, called active from +8 up or from −8 down.
The next experiment has as its system XIP peptide (Xip251-270). The experiment is described as follows: small-molecule binders of XIP peptide, primary screen, biochemical, small-molecule microarray, fluorescence 635/667 nm, 0.5 µg/mL protein (AID 1183). The conditions noted are these: small-molecule microarray binding, fluorescence 635 nm; higher = more signal.
Experiment [12] in a line: Plasmodium falciparum growth inhibition, primary screen, strain 3D7, DAPI fluorescence, 100 nL (AID 1184).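 Also: parasites grown inside human red blood cells in medium with human serum.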 The conditions noted are these: P. falciparum 3D7 growth, 3 d, higher = more signal.
In experiment [13] the target is Homeobox protein Hox-A13 (Mus musculus) (UniProt Q62424). Description: inhibitors of HoxA13-DNA binding, primary screen, biochemical, fluorescence polarization, labeled oligonucleotide (AID 1185). The conditions noted are these: 15 min, higher = more signal, called active from +8 up or from −8 down.
A short description of experiment [14]: inhibitors of hydroxyurea-induced Chk1 phosphorylation, primary screen, imaging, HeLa, phospho-Chk1 antibody, percent positive cells (AID 1186). The conditions noted are these: hydroxyurea-induced phospho-Chk1 immunofluorescence imaging, higher = more signal.
Experiment [15] is described as follows: inhibitors of hydroxyurea-induced Chk1 phosphorylation, primary screen, imaging, HeLa, phospho-Chk1 nuclear intensity (AID 1187). Particulars: hydroxyurea-induced phospho-Chk1 immunofluorescence imaging, higher = more signal.

Homeobox protein Hox-A13 (Mus musculus), sequence (Q62424 whole entry, looked up): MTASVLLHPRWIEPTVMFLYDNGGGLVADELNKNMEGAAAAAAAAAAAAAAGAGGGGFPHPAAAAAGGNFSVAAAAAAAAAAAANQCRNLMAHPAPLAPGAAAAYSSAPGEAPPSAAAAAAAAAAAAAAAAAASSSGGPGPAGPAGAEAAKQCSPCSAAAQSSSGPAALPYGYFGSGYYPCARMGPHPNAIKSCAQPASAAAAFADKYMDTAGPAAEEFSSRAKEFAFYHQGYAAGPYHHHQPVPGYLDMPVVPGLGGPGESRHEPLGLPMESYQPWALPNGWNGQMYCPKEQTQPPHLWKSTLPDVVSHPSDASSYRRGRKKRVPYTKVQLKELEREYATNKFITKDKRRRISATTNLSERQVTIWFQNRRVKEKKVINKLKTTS
Dihydroorotate dehydrogenase (quinone), mitochondrial (Plasmodium falciparum (isolate 3D7)), sequence (Q08210 whole entry, looked up): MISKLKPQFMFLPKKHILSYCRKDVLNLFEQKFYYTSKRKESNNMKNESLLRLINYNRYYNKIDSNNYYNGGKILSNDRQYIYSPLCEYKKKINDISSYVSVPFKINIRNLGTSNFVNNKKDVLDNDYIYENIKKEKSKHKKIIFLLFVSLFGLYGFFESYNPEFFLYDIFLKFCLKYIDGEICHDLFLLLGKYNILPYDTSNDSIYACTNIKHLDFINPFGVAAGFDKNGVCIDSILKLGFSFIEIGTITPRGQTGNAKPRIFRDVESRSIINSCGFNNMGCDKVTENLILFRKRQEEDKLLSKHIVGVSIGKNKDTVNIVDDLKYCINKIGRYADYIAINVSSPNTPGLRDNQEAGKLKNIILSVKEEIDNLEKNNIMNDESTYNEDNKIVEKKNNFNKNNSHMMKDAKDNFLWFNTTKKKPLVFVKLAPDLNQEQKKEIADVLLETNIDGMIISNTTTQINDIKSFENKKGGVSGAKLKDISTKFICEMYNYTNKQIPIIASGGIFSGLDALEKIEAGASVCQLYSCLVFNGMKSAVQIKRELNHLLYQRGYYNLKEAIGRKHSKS
E3 ubiquitin-protein ligase XIAP (Homo sapiens), sequence (P98170 whole entry, looked up): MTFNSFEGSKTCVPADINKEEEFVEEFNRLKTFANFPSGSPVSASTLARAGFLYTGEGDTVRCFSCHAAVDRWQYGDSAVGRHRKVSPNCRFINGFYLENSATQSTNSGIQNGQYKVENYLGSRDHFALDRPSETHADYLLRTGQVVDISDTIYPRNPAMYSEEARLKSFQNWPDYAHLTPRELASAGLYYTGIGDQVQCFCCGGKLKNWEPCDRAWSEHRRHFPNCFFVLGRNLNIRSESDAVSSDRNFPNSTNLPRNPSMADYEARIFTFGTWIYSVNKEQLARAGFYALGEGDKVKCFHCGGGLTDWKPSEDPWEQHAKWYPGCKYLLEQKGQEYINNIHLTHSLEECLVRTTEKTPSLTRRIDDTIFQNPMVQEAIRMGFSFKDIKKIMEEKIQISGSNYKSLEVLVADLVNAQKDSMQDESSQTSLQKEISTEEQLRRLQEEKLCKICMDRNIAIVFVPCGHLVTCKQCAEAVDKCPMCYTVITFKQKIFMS

`C=CCOC(=O)[C@@H]1[C@H]2C(=O)O[C@H](c3ccccc3)[C@H](c3ccccc3)N2[C@H](c2ccc(OCCOC(=O)[C@H]3C[C@H]4C(=O)N5CCC[C@H]5C(=O)N4[C@H]3c3cccc(OCCO)c3)cc2)[C@@]12C(=O)Nc1ccc(I)cc12`: the z-score is 0.0829 in experiment [1]; 2.04 (inactive) in experiment [2]; -0.273 (inactive) in experiment [3]; 3.81 (inactive) in experiment [5]; 1.89 (inactive) in [6]; -0.0055 (inactive) in experiment [7]. In addition, the z-score in experiment [8] is -0.365 (inactive); in [9], -0.166; in experiment [12] it was -0.441; in experiment [13], 0.634 (inactive); in [14] it was -0.479 (inactive); in [15] it was -0.434 (inactive). In addition, the composite z-score was 0.0219 (inactive) in experiment [4], 0.0003 in [10], 0.781 (inactive) in [11] and 0.875 in the experiment with XIP peptide (Xip251-270).

As for `COCCOC(=O)N1C(=O)[C@@]2(c3ccccc31)[C@H](c1ccc(O)cc1)N1[C@H](c3ccccc3)[C@H](c3ccccc3)OC(=O)[C@H]1[C@@H]2C(=O)N1CCCCCCC1`, the z-score was 0.0454 in experiment [1]; -0.712 (inactive) in experiment [2]; 0.0065 (inactive) in experiment [3]; 1.57 (inactive) in [5]; -0.122 (inactive) in experiment [6]; -0.391 (inactive) in [7]. Besides, the z-score in [8] was -1.88 (inactive); in [9], 0.248; in experiment [12], -1.01; in experiment [13], 0.899 (inactive); in experiment [14], -0.0437 (inactive); in [15] it was 0.157 (inactive). In addition, the composite z-score was 0.161 (inactive) in experiment [4], 0.587 in experiment [10], 4.66 (inactive) in [11] and 0.91 in the experiment with XIP peptide (Xip251-270).

Regarding `CN1C(=O)C2C(C1=O)C1C=C(CCCO)C2C(C2CC2)N1Cc1cccc(OC(F)(F)F)c1` (configuration not stated), the z-score is -0.584 in experiment [1]; -1.13 (inactive) in [2]; -0.551 (inactive) in experiment [3]; 0.559 (inactive) in experiment [5]; 0.132 (inactive) in experiment [6]; 0.492 (inactive) in experiment [7]. The z-score in experiment [8] was -0.377 (inactive); in experiment [9], -0.615; in experiment [12] it was -1.06; in experiment [13], -7.06 (inactive); in experiment [14], 0.0426 (inactive); in experiment [15], -0.0667 (inactive). Further, the composite z-score is -1.75 (inactive) in [4], 0.0105 in experiment [10], 0.0292 (inactive) in experiment [11] and 0.9 in the experiment on XIP peptide (Xip251-270).

Regarding `COC(=O)[C@@]1(Cc2ccccc2)[C@H]2c3cc(C(=O)N4CCCC4)n(Cc4ccc(OC)c(OC)c4)c3C[C@H]2CN1C(=O)c1ccccc1`, the z-score is 0.181 in experiment [1]; 1.58 (inactive) in [2]; -0.466 (inactive) in [3]; 0.0944 (inactive) in experiment [5]; 1.72 (inactive) in [6]; -0.372 (inactive) in [7]. Moreover, the z-score in experiment [8] was 0.352 (inactive); in experiment [9], -0.172; in experiment [12] it was -1.32; in [13], -4.87 (inactive); in experiment [14] it was 0.243 (inactive); in experiment [15] it was 0.282 (inactive). Besides, the composite z-score in experiment [4] was 0.263 (inactive); in experiment [10], 0.0589; in experiment [11], 0.633 (inactive); in the experiment with XIP peptide (Xip251-270), 0.0643.

In the case of `C=C(C)[C@@H]1CC=C(C(O)C2C=CC3C(=O)N(C)C(=O)C3N2Nc2ccc([N+](=O)[O-])cc2[N+](=O)[O-])CC1` (some centres not stated), the z-score in [1] was -0.902; in experiment [2] it was 0.522 (inactive); in experiment [3] it was -1.28 (inactive); in experiment [5] it was 0.599 (inactive); in [6], 0.442 (inactive); in experiment [7], -0.358 (inactive). For the same compound, the z-score in experiment [8] is -0.339 (inactive); in [9], -1.1; in experiment [12], 0.481; in experiment [13] it was -4.28 (inactive); in [14], 0.385 (inactive); in [15], 0.279 (inactive). Also, the composite z-score in [4] is -0.109 (inactive); in experiment [10] it was 0.158; in experiment [11], -0.0868 (inactive); in the experiment with XIP peptide (Xip251-270) it was 0.641.

`COc1cc(CO)cc(I)c1O[C@H]1C=C(C(=O)NCCO)C[C@@H]2O[C@H]12`: the z-score in experiment [1] is -0.876; in experiment [2], -11.2 (active); in experiment [3] it was -0.0563 (inactive); in [5], -0.0339 (inactive); in [6], 1.69 (inactive); in [7], -0.364 (inactive). Further, the z-score is -0.475 (inactive) in experiment [8]; -0.408 in [9]; -1.41 in experiment [12]; -7.29 (inactive) in [13]; 0.552 (inactive) in experiment [14]; 0.361 (inactive) in experiment [15]. For the same compound, the composite z-score in experiment [4] is -1.32 (inactive); in [10], 0.305; in experiment [11], 0.28 (inactive); in the experiment on XIP peptide (Xip251-270), 0.347.

For the compound `O=C1[C@@H]2[C@@H](CC(COc3ccccc3)=C([C@H](O)CCc3ccccc3)[C@@H]2CO)C(=O)N1Cc1ccccc1`, the z-score is -1.38 in experiment [1]; -0.0733 (inactive) in [2]; -0.577 (inactive) in [3]; 0.258 (inactive) in experiment [5]; 1.47 (inactive) in experiment [6]; 0.372 (inactive) in [7]. The z-score in experiment [8] is 0.203 (inactive); in [9], -0.664; in experiment [12] it was -0.0811; in [13], -6.92 (inactive); in experiment [14], -0.556 (inactive); in experiment [15], -0.945 (inactive). Moreover, the composite z-score in [4] was -2.37 (inactive); in experiment [10], 0.15; in [11] it was -0.268 (inactive); with XIP peptide (Xip251-270), 0.73.
